Test results as given in PubChem BioAssay (EPA / NIEHS).
Records with an inconclusive call do not appear. Active and inactive are the calls of the source. Rule for the calls, unless noted: active = hit-call score of the fitted dose curve at least 0.9, where 1 is the maximum; inconclusive = response in the unintended direction; inactive = score below 0.9.

Legend:
[1] = test system: Sodium/Iodide Symporter (NIS), SLC5A5 (gene 6528); experiment: CPHEA_Stoker_NIS_Inhibition_RAIU: CPHEA's Radioactive Iodide Uptake (RAIU) Assay for Sodium/Iodide Symporter (NIS) Inhibition, Stoker and Laws Labs (AID 2283841)
How it was run: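 Test chemicals, six concentrations from 0.001 to 100uM in 0.5% DMSO, were co-incubated with carrier-free 125I (final 329pM) on hNIS-HEK293T-EPA monolayers in pH 7.4 HEPES-buffered HBSS. Plates stood 2 hours at room temperature, then were washed cold and counted.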

[2] = CPHEA_Stoker_NIS_Cytotoxicity: Cytotoxicity Assessment for CPHEA's Radioactive Iodide Uptake (RAIU) Assay for Sodium/Iodide Symporter (NIS) Inhibition, Stoker and Laws Labs (AID 2283897);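 for AC50: active means loss of ATP signal versus DMSO meaning cytotoxicity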
How it was run: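 Viability in hNIS-HEK293T-EPA cells is scored as a drop in luciferase-detected ATP following 2-hour room-temperature exposure (0.001–100uM; triplicate wells, three cell passages), with DMSO as negative control.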

[3] = CEETOX_H295R_11DCORT_noMTC: CeeTox H295R High-throughput Steroidogenesis Assay for 11-Deoxycortisol (11DCORT), maximum tolerated concentration (MTC) filtered results only (AID 2283911; active = hit-call score of the fitted dose curve at least 0.9, where 1 is the maximum; inactive = score below 0.9); conditions: actives raise or lower the signal
How it was run: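 Readout is 11-deoxycortisol in culture medium by reverse-phase HPLC with MS/MS, after 48 h chemical treatment of forskolin-primed H295R cells. Values are relative to DMSO and unfiltered for cytotoxicity.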

[4] = test system: zebrafish Peroxisome Proliferator-activated Receptor gamma (PPARg), gene 557037; experiment: ATG_zfPPARg_XSP2: Attagene TRANS-FACTORIAL Multi-Species (XSP2) HepG2 Assay for zebrafish Peroxisome Proliferator-activated Receptor gamma (PPARg) (AID 2283833);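 note: reporter mRNA from a zebrafish PPARg GAL4 chimera measured by RT-PCR and capillary electrophoresis; actives increase reporter signal over DMSO so AC50 reflects activation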
How it was run: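 Cell-based transactivation of a chimeric zebrafish PPARg-GAL4 receptor was assessed in transiently transfected HepG2 cells after 24 h of treatment. Reporter mRNA induction, detected fluorescently after RT-PCR, was analysed in the positive direction against DMSO.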

[5] = test system: turtle Thyroid Hormone Receptor, alpha (TRa), gene 101949057; experiment: ATG_trTRa_XSP2: Attagene TRANS-FACTORIAL Multi-Species (XSP1) HepG2 Assay for turtle Thyroid Hormone Receptor, alpha (TRa) (AID 2283834);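 note: hits raise reporter mRNA over the DMSO baseline so AC50 marks activators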
How it was run: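 Gain-of-signal reporter transcription measured in transiently transfected HepG2 at 24 h post-dose. Fluorescent RT-PCR products were resolved by capillary electrophoresis and compared with DMSO vehicle.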

[6] = ATG_M_61_XSP2: Attagene TRANS-FACTORIAL Multi-Species (XSP2) HepG2 Assay for M61 Transcription Factor (Internal Marker) (AID 2283835; active = hit-call score of the fitted dose curve at least 0.9, where 1 is the maximum; inactive = score below 0.9;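 note: reporter mRNA of an internal background marker read by RT-PCR and capillary electrophoresis; active means a rise in signal above the DMSO baseline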)
How it was run: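 HepG2 cells transiently transfected with multiple GAL4-UAS reporter units; 3 nM 6-alpha-fluorotestosterone and 1.5 nM norgestrel present to stimulate androgen receptor. After 24 h compound exposure, reporter mRNA measured by RT-PCR and capillary electrophoresis fluorescence, gain-of-signal versus DMSO baseline.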

[7] = target: zebrafish Thyroid Hormone Receptor beta (TRb), thrb (gene 30607) (UniProt Q9PVE4); experiment: ATG_zfTRb_XSP2: Attagene TRANS-FACTORIAL Multi-Species (XSP1) HepG2 Assay for zebrafish Thyroid Hormone Receptor beta (TRb) (AID 2283836);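 for AC50: potency for induction of reporter signal above DMSO so agonist direction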
Chain of zebrafish Thyroid Hormone Receptor beta (TRb), thrb (gene 30607) (Q9PVE4 whole entry, looked up, the tested form may be a part): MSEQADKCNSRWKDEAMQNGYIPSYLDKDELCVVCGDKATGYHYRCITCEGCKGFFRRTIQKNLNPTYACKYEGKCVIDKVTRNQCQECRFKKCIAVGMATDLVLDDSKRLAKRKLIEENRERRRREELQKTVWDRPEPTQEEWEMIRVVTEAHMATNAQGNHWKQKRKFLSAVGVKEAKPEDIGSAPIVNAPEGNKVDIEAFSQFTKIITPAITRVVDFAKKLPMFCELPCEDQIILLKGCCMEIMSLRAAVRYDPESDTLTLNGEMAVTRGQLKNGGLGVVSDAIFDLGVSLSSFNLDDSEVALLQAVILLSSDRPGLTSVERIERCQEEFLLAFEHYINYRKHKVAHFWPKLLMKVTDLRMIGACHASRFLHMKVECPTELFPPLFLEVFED
How it was run: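 HepG2 cells transiently transfected with chimeric zebrafish TRb-GAL4 reporter units, dosed 24 h with 3 nM 6-alpha-fluorotestosterone and 1.5 nM norgestrel present. Reporter mRNA quantified by RT-PCR and capillary electrophoresis; gain fitted against DMSO.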

[8] = target: human Thyroid hormone Receptor alpha (TRa), THRA (gene 7067) (UniProt P10827); experiment: ATG_hTRa_XSP2: Attagene TRANS-FACTORIAL Multi-Species (XSP2) HepG2 Assay for human Thyroid hormone Receptor alpha (TRa) (AID 2283838)
Chain of human Thyroid hormone Receptor alpha (TRa), THRA (gene 7067) (P10827 whole entry, looked up, the tested form may be a part): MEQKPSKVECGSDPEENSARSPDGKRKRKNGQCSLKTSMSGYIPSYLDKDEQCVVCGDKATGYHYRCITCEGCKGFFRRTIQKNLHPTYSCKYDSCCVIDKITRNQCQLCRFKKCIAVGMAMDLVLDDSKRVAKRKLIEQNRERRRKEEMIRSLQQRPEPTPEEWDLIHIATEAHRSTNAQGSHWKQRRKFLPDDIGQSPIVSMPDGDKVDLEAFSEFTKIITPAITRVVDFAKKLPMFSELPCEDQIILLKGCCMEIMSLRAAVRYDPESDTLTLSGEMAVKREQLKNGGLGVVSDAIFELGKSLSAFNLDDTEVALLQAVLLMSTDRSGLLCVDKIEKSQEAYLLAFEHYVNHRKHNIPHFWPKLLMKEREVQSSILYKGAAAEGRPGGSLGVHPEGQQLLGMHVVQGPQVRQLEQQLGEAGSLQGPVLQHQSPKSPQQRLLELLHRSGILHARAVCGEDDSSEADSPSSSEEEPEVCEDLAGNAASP
How it was run: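 HepG2 cells were transiently transfected with GAL4-UAS reporter units for chimeric human TRa-Gal4 and dosed for 24 hours, with 3 nM 6-alpha-fluorotestosterone and 1.5 nM norgestrel present. Reporter mRNA was quantified by RT-PCR, FAM labelling and capillary electrophoresis, with gain of signal fitted versus DMSO.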

[9] = target: human Thyroid hormone Receptor beta (TRb), THRB (gene 7068) (UniProt P10828); experiment: ATG_hTRb_XSP2: Attagene TRANS-FACTORIAL Multi-Species (XSP2) HepG2 Assay for human Thyroid hormone Receptor beta (TRb) (AID 2283840);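 note: actives raise reporter mRNA so potency reflects agonist-like gain of signal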
Chain of human Thyroid hormone Receptor beta (TRb), THRB (gene 7068) (P10828 whole entry, looked up, the tested form may be a part): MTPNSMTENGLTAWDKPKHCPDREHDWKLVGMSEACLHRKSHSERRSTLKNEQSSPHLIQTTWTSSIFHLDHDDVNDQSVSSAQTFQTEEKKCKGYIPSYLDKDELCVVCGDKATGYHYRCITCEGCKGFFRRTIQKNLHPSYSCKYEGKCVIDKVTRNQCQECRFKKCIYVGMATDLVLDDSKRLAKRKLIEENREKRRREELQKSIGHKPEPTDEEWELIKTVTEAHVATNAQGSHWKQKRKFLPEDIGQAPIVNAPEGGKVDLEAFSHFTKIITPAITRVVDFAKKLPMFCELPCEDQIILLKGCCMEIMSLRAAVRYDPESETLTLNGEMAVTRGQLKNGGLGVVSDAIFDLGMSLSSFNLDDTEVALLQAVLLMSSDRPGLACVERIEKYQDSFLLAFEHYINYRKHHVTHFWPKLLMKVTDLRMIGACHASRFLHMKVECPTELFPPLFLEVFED
How it was run: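 In this cell-based multiplex, HepG2 liver cells carrying transfected GAL4-UAS reporter constructs are exposed to chemical for 24 hours, then reporter transcripts are measured by RT-PCR with capillary electrophoresis, scored as gain of signal against DMSO.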

[10] = target: frog Thyroid hormone Receptor alpha (TRa), thra-a (gene 397942) (UniProt P15204); experiment: ATG_frTRa_XSP2: Attagene TRANS-FACTORIAL Multi-Species (XSP2) HepG2 Assay for frog Thyroid hormone Receptor alpha (TRa) (AID 2283839);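 note: AC50 reflects induction of frog TRa-driven reporter mRNA above DMSO baseline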
Chain of frog Thyroid hormone Receptor alpha (TRa), thra-a (gene 397942) (P15204 whole entry, looked up, the tested form may be a part): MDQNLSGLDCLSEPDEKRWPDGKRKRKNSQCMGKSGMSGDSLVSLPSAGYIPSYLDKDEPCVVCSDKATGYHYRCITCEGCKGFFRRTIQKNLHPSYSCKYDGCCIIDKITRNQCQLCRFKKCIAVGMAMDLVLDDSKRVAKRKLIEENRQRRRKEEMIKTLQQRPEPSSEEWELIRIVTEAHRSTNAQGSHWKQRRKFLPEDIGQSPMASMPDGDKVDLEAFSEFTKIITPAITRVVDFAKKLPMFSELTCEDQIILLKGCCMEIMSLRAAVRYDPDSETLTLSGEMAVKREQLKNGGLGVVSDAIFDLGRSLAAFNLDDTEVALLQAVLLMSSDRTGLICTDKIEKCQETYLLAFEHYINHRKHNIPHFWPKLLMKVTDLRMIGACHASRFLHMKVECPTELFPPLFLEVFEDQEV
How it was run: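 Frog thyroid receptor alpha was tested as an exogenous NR-Gal4 fusion in transiently transfected HepG2 cells. After 24 h chemical treatment, reporter mRNA induction was quantified by RT-PCR and capillary electrophoresis, with gain-of-signal analysed relative to DMSO.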

NC(=O)N1c2ccccc2C=Cc2ccccc21
outcome [1]: inactive
outcome [2]: inactive

Cc1nccn1-c1ccc(Sc2cccc(C3(C(N)=O)CCOCC3)c2)cc1
outcome [1]: inactive
outcome [2]: inactive

CCCCN1C(=O)[C@@H]([C@H](O)C2CCCCC2)NC(=O)C12CCN(Cc1ccc(Oc3ccc(C(=O)O)cc3)cc1)CC2
outcome [2]: inactive

O=S(=O)(O)c1ccc(N=Nc2c(O)ccc3cc(S(=O)(=O)O)ccc23)cc1
outcome [3]: inactive

Cn1cc[nH]c1=S
outcome [1]: inactive
outcome [2]: inactive

CCCCCCCCCCCCCCCCOS(=O)(=O)O
outcome [2]: inactive

CCN(CC)C(=S)SSC(=S)N(CC)CC
outcome [4]: inactive
outcome [5]: inactive
outcome [6]: inactive
outcome [7]: inactive
outcome [8]: inactive
outcome [9]: inactive
outcome [1]: inactive
outcome [2]: inactive

CCCCOC(=O)c1ccccc1
outcome [1]: inactive
outcome [2]: inactive

OCC(CO)(CO)CO
outcome [1]: inactive
outcome [2]: inactive

O=S(=O)(O)CCC(F)(F)C(F)(F)C(F)(F)C(F)(F)C(F)(F)C(F)(F)F
outcome [1]: inactive

CC(C)C(=O)Nc1ccc([N+](=O)[O-])c(C(F)(F)F)c1
outcome [4]: inactive
AC50 [5]: 35.9 µM (active)
outcome [6]: inactive
AC50 [7]: 65.2 µM (active)
AC50 [8]: 50.1 µM (active)
AC50 [10]: 42.2 µM (active)
AC50 [9]: 62.4 µM (active)
outcome [1]: inactive
outcome [2]: inactive

C=CCc1cc(S(=O)(=O)c2ccc(O)c(CC=C)c2)ccc1O
outcome [4]: inactive
outcome [5]: inactive
outcome [6]: inactive
AC50 [10]: 1.72 µM (active)
AC50 [1]: 38.9 µM (active)
AC50 [2]: 36.8 µM (active)

COc1cc(C(C)C)c2c(c1)S(=O)(=O)N(COc1cc(=O)n3cccc(OCCN4CCCCC4)c3n1)C2=O
outcome [1]: inactive
outcome [2]: inactive

c1ccc2cc3ccccc3cc2c1
outcome [3]: inactive

CC(C)c1nnc2ccc(-c3ocnc3-c3cc(F)ccc3F)cn12
outcome [1]: inactive
outcome [2]: inactive

CCc1ccc(O)c(C(C)(C)C)c1
outcome [1]: inactive
outcome [2]: inactive

Cc1nc(-c2ccccn2)ncc1C(=O)Nn1cc(C)c2cc(F)ccc21
AC50 [3]: 13.2 µM (active)

CCCCC(CC)C(=O)OCCOCCOCCOC(=O)C(CC)CCCC (centres undefined)
outcome [1]: inactive
outcome [2]: inactive

c1ccc(C(O[C@@H]2CCCN(CCc3ccc4c(c3)OCO4)C2)c2ccccc2)cc1
outcome [1]: inactive
outcome [2]: inactive
